Compound activity as filed in PubChem BioAssay.
Shown is part of a subset that was picked to be rich in hits.
IL-1B inflam inh: blocks inflammasome-driven IL-1 beta release; THP-1 LPS/ATP IL-1B secretion, AlphaLISA, 16 h; active compounds read low; activity change, % at 57.5 µM; actives 4.7% (n = 360,000); in the data active = activity change below about -50%; inconclusive = mostly about -30% to -49%
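THP-1 cells pretreated 1 hr with compounds (up to 57.5 uM final), then stimulated with LPS (250 ng/mL final) plus ATP (1.25 mM final); secreted IL-1B measured by AlphaLISA after 16 hr, decreased signal indicating inhibition.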
DT40 TDP1 CPT: DT40-hTDP1 cell growth loss with CPT; actives 12% (n = 420,000); Potency, µM (doses to about 46.2 µM), without a hit: at the top dose activity change, negative = growth inhibition, usual class: inhibitors; chicken DT40 Tdp1-/-;hTDP1 cells + 20 nM CPT, ATP luminescence, 48 h; AID 686979; also: potency is read from the fitted curve at half-maximal effect; nearly all actives have a fitted effect of over 55% in size
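Cell growth measured by CellTiter-Glo luminescence after a minimum 48 h, 37 C compound exposure with 20 nM CPT in Tdp1-knockout DT40 cells stably expressing hTDP1, seeded 400/well; qHTS titration format.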
HT1080 IDH1KD tx: toxicity to HT-1080 IDH1 knockdown cells (counter line). actives 2% (n = 360,000). HT-1080 IDH1 knockdown viability, ATP luminescence, 48 h. Potency, µM (top dose mostly 46.1 µM), for the others: at the highest dose activity, negative = toxicity, hits mostly cytotoxic;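 also: potency is read from the fitted curve at half-maximal effect; 0% = DMSO wells and -100% = cell-free medium wells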
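Luminescent ATP read-out (CellTiter-Glo, 10 min at room temperature) after 48 h compound exposure at 37 °C gave viability of IDH1-knockdown HT-1080 cells. Activity was normalised to DMSO and cell-free wells, then fitted as concentration-response curves.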
HT1080-NT tox: kills 2HG-producing HT-1080-NT fibrosarcoma cells; HT-1080-NT fibrosarcoma viability, CellTiter-Glo ATP luminescence, 48 h; Potency, µM (top dose mostly 46.1 µM), inactives show top-dose activity, negative = less viability, actives largely listed as cytotoxic; actives 1.6% (n = 360,000); AID 686970;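 also: NT is the 2HG producing partner of a matched IDH1 knockdown line; potency is read from the fitted curve at half-maximal effect; 0% = DMSO-treated cells and -100% = media-only wells without cells; nearly all actives have a fitted effect of over 55% in size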
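HT-1080-NT fibrosarcoma cells (2HG-overproducing), 750 cells/well in RPMI with 5% FBS, dosed after 2 h and incubated 48 h at 37C. CellTiter-Glo luminescence normalized to DMSO and no-cell wells; concentration-response curves fitted and classed.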
ALOX12 inh: ALOX12 (human) lipoxygenase inhibition; P18054; purified 12hLO, xylenol orange hydroperoxide absorbance; Potency, µM (series often up to 108 µM), without a hit: at the top dose activity change, negative = inhibition, hits mostly inhibitors; actives 1.1% (n = 580,000); also: potency is read from the fitted curve at half-maximal effect
Target sequence (P18054 whole entry, looked up): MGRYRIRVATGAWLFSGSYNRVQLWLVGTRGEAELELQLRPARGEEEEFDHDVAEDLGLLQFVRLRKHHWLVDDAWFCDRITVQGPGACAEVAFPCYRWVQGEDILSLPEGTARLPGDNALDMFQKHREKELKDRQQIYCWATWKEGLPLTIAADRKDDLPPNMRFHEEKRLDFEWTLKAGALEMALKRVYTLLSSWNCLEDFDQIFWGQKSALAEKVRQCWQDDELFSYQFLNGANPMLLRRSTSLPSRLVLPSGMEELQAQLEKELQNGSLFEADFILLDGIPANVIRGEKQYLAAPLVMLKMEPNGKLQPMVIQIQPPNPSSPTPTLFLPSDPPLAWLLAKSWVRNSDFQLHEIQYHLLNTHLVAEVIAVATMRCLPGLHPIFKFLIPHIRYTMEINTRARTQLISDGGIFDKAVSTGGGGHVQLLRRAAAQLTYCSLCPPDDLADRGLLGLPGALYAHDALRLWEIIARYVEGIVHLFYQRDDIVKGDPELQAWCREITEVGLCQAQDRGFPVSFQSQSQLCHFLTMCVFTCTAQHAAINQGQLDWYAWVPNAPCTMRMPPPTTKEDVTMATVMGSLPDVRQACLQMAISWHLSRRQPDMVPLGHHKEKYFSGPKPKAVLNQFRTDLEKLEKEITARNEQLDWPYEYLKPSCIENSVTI
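Purified human 12hLO (150 nM final) in 25 mM Hepes, 0.01% Triton X-100, pH 7.0 was preincubated 15 min at room temperature with compound. Then 40 uM arachidonic acid was added, 30 min. Hydroperoxide was read by Fe-XO absorbance ratio 573/405 nm.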
TDP1 cell noCPT: qHTS for Inhibitors of human tyrosyl-DNA phosphodiesterase 1 (TDP1): qHTS in cells in absence of CPT; DT40 Tdp1-/- hTDP1 cells, no CPT, ATP luminescence, 48 h; Potency, µM (titrated, usually from 46.2 µM), inactives show at the top dose activity change, negative = growth inhibition, usual class: inhibitors; actives 15% (n = 420,000); AID 686978, 2013; also: potency is read from the fitted curve at half-maximal effect; nearly all actives have a fitted effect of over 55% in size
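Growth of hTDP1-complemented DT40 Tdp1-knockout cells is measured by ATP luminescence after at least 48 hr compound exposure at 37 °C, with DMSO substituting for the 20 nM CPT used in the parallel screen.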
Starred values were filed as active, the others as inactive; ! = not confirmed by another sample; [ ] = another dose, or the depositor's remark. Unless noted, calls follow the shape of the dose curve; as a rule, active = well fitted curve in the direction sought with a large enough effect; inconclusive = small, poorly fitted or top-dose-only effect, or another doubt; inactive = no such curve, though single readings can be large; an effect the other way counts as inactive or inconclusive. Unless noted, % is scaled to controls: 0 for no effect and ±100 for the full control effect.

`CCC12CN3CC(CC)(CN(C1)C3c1c(C)[nH]c(=O)[nH]c1=O)C2=O` (stereo not drawn) gave DT40 TDP1 CPT -7.8%, ALOX12 inh -13.5% and TDP1 cell noCPT -8.0%.
`Cc1ccc2c(n1)N(C)[C@H](CO)CCN(C1COC1)C2` gave ALOX12 inh 9.0%[176 µM].
For CC[C@H]1CN2CC[C@H]1C[C@@H]2CNC(=S)Nc1ccc(C)cc1Br the results were ALOX12 inh -10.0%[176 µM].
`COc1ccc(C(=O)Nc2ccc(S(=O)(=O)N(Cc3ccccc3)c3ccccc3)cc2)cc1` gave DT40 TDP1 CPT 13µM*, ALOX12 inh -25.1% and TDP1 cell noCPT 5.17µM*.
`O=C(CCC1CCN(Cc2ccccc2)CC1)c1ccc2c(c1)NCCCC2` gave DT40 TDP1 CPT inconclusive, ALOX12 inh -8.4%[22.9 µM] and TDP1 cell noCPT 11.9µM*.
For CC(C)c1ccc(C2NCc3ccccc3-n3cccc32)cc1 (stereo not drawn) the results were IL-1B inflam inh -9.5, DT40 TDP1 CPT inconclusive, HT1080 IDH1KD tx 0.0%, HT1080-NT tox -13.2%, ALOX12 inh -21.9% and TDP1 cell noCPT 20.6µM*.
CS(=O)(=O)N1CCC2(C1)N=C(c1cccnc1)C(=O)N2 (stereo not drawn) was read as ALOX12 inh 26.3%[176 µM].
Cc1ccc2c(c1)C1CN(C)CCC1N2C(=O)c1cccs1 (stereo not drawn) was read as IL-1B inflam inh -7.8, DT40 TDP1 CPT 18.8%, HT1080 IDH1KD tx -0.6%, HT1080-NT tox 3.5%, ALOX12 inh 0.0% and TDP1 cell noCPT -0.7%.
Screening CCCNc1nc(-c2cc(C(=O)Nc3ccccc3)on2)cc(C(C)C)n1 returned IL-1B inflam inh -100.7*, DT40 TDP1 CPT inconclusive, HT1080 IDH1KD tx -2.6%, HT1080-NT tox -1.0%, ALOX12 inh 10.2% and TDP1 cell noCPT inconclusive.
`COC(=O)C1=C(c2cccc(OCc3ccccc3)c2)C[C@@H]2CC[C@H]1N2C(=O)NC1CCN(Cc2ccccc2)CC1` gave IL-1B inflam inh -63.4*, DT40 TDP1 CPT 6.51µM*, HT1080 IDH1KD tx inconclusive, HT1080-NT tox 23.1µM*, ALOX12 inh -22.8% and TDP1 cell noCPT 6.51µM*.
For COc1ccc(NC(=O)CCc2nc(C3=CCN(Cc4cccc(C)c4)CC3)no2)c(OC)c1 the results were DT40 TDP1 CPT 16.4µM*, ALOX12 inh 7.2% and TDP1 cell noCPT 11.6µM*.
For O=C1NC2(CCN(Cc3cccnc3)C2)Oc2ccccc21 (stereo not drawn) the results were ALOX12 inh 14.6%[176 µM].
Screening Cc1cc(-c2ccccc2)cc(C)[n+]1Cc1ccccc1 returned IL-1B inflam inh -2.2, DT40 TDP1 CPT 1.46µM*, HT1080 IDH1KD tx -25.8%, HT1080-NT tox -0.8%, ALOX12 inh 0.8% and TDP1 cell noCPT 1.64µM*.
For CN1C(=O)C(=Cc2ccc(N3CCOCC3)o2)C(=O)N(C)C1=O the results were IL-1B inflam inh 11.6, DT40 TDP1 CPT -11.7%, HT1080 IDH1KD tx 18.8%, HT1080-NT tox 23.1%, ALOX12 inh -27.8% and TDP1 cell noCPT -8.0%.
For C/C=C/c1ccc(OCC(=O)N2CCN(CCOc3ccccc3)CC2)c(OC)c1 the results were ALOX12 inh 2.5%.
For CCC(NC(=O)OC(C)(C)C)C(=O)Oc1cc(C)cc2oc(=O)c3c(c12)CCC3 (stereo not drawn) the results were IL-1B inflam inh 26.5, DT40 TDP1 CPT 20.6µM*, HT1080 IDH1KD tx 15.9%, HT1080-NT tox 13.5%, ALOX12 inh 0.0% and TDP1 cell noCPT 11.6µM*.
`COc1cc2c(cc1OCC1CCCC1)N(C(=O)C1CCC(C)CC1)CC21CCN(CC(=O)O)CC1` (stereo not drawn) gave ALOX12 inh 5.4%.
`COC(=O)C1=C(c2c(C)noc2C)C[C@@H]2CC[C@H]1N2C(=O)N1CCC(O)(c2ccc(Cl)cc2)CC1` gave IL-1B inflam inh -5.0, DT40 TDP1 CPT inconclusive, HT1080 IDH1KD tx 4.2%, HT1080-NT tox 4.4%, ALOX12 inh -27.7% and TDP1 cell noCPT 20.6µM*.
Screening COc1ccc(-c2cn(C[C@H]3CC4CCN3C[C@@H]4C(=O)NC3CCCCC3)nn2)cc1 (stereo partly drawn) returned ALOX12 inh -7.4%[176 µM].
`CC(C)COP(=O)(c1ccc(N(C)C)cc1)C(Nc1ccccc1)c1ccccc1` (stereo not drawn) gave IL-1B inflam inh -2.8, DT40 TDP1 CPT inconclusive, HT1080 IDH1KD tx -5.8%, HT1080-NT tox -11.5%, ALOX12 inh -9.7% and TDP1 cell noCPT 29.1µM*.
For COc1ccc(CNCCC(c2ccc(OC(C)C)cc2)C(C)C)cc1OC (stereo not drawn) the results were IL-1B inflam inh -97.7*, DT40 TDP1 CPT inconclusive, HT1080 IDH1KD tx inconclusive, HT1080-NT tox inconclusive, ALOX12 inh -18.9% and TDP1 cell noCPT 16.4µM*.
For C=C1C=C(C(F)F)n2ncc(C(=O)NCc3ccccc3F)c2N1 the results were DT40 TDP1 CPT inconclusive and TDP1 cell noCPT 11.2µM*.
`CCOc1ccc(NC(=O)c2ccc(NC(=O)COC(=O)Cc3ccccc3)cc2)cc1` gave IL-1B inflam inh -11.7, DT40 TDP1 CPT -5.9%, HT1080 IDH1KD tx -1.7%, HT1080-NT tox -0.3%, ALOX12 inh 0.1% and TDP1 cell noCPT -1.9%.
For CC1CCN(C[C@H]2CN3CC[C@H]2C[C@@H]3CNC(=O)c2ccc(N(C)C)cc2)CC1 the results were ALOX12 inh 1.0%[176 µM].
Cc1cccc(C)c1-n1nnnc1C(c1ccnc2ccccc12)N1CCC2(CC1)C(=O)NCN2c1ccccc1 (stereo not drawn) was read as IL-1B inflam inh inconclusive, DT40 TDP1 CPT 23.1µM*, HT1080 IDH1KD tx inconclusive, HT1080-NT tox inconclusive, ALOX12 inh inconclusive and TDP1 cell noCPT 14.6µM*.
For CCCCn1c(=O)c(C(=O)Nc2ccccn2)c(O)c2ccccc21 the results were IL-1B inflam inh 36.8, DT40 TDP1 CPT 3.26µM*, HT1080 IDH1KD tx 4.7%, HT1080-NT tox -0.5%, ALOX12 inh 7.0% and TDP1 cell noCPT 4.11µM*.
